D3 antag: qHTS of D3 Dopamine Receptor Antagonist: qHTS; AID 652054, 2013; D3R cells, DiscoveRx beta-arrestin luminescence, antagonist mode; hits give low values; max response, negative = inhibition, %; 360,000 compounds, 2.5% hits; D(3) dopamine receptor (Homo sapiens), P35462; in the data active means max response below about -50%; inconclusive means no clear call, values can overlap the other calls; further: on the % scale 0 is the no-effect control and ±100 the full control effect
Target sequence (P35462 whole entry, looked up): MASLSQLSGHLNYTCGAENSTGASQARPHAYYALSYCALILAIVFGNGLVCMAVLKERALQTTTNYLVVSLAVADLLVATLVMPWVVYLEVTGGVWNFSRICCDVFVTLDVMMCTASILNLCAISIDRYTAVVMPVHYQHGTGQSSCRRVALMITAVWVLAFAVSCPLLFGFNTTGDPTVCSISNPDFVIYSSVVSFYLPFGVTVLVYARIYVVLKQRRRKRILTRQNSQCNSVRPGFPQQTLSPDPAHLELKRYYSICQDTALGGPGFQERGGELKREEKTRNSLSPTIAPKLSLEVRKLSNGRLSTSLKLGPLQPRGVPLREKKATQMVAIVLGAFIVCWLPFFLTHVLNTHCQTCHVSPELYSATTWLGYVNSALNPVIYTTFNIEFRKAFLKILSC
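Cells expressing the human receptor were seeded at 1500 cells/well, incubated overnight at 37 degrees C in 5% CO2, then exposed to library compounds with dopamine controls for 90 minutes at 37 degrees C before luminescent detection.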
D3 ag: qHTS of D3 Dopamine Receptor Agonist: qHTS; D(3) dopamine receptor (Homo sapiens), P35462; D3R DiscoveRx beta-arrestin cells, luminescence, 90 min; max activation, %; 410,000 compounds, 0.58% hits; AID 652048, 2013; in the data active means max activation above about 30%; further: 0% is about no effect
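Agonist mode: compounds and dopamine controls were applied to plated cells for 90 min at 37 degrees C after an overnight attachment at 1500 cells/well. Luminescent read-out followed 30 - 60 minutes at room temperature with DiscoveRx detection reagent.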
TGFb SMAD3 inh: qHTS for Inhibitors of TGF-b; HepG2 CAGA-GFP TGF-b/SMAD3 reporter, GFP fluorescence, 18 h; TGF-beta stimulated, 500 pg/mL final; Potency, µM (highest dose often 46.1 µM), for inactives: at the top dose activity, negative = inhibition, hits mostly inhibitors; 410,000 compounds, 1.2% hits; AID 588855, 2011; further: potency means the concentration at half of the fitted maximal effect; on the % scale 0 is the no-effect control and ±100 the full control effect; nearly all actives have a fitted effect of over 65% in size
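HEPG2 CAGA-GFP, 1000 cells/well; 2 h settle, 37 C; cpd via pin tool; TGF-b 500 pg/mL final; 18 h, 37 C; GFP imaging ex488/em500-530; %Activity normalised to -TGF-b and +DMSO controls; CRC fit, curve class.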
S2 tox: Viability Counterscreen for Primary qHTS for Inhibitors of ATXN expression; S2 cells (HEK-293 line with an ATXN2-luciferase reporter) viability, CellTiter-Fluor protease fluorescence, 24 h; Potency, µM (doses to about 56.7 µM), usual class: cytotoxic; 400,000 compounds, 0.49% hits; further: potency means the concentration at half of the fitted maximal effect; nearly all actives have a fitted effect of over 40% in size
HepG2 tox: qHTS for Inhibitors of TGF-b: Cytotox Counterscreen; Potency, µM (titrated, usually from 46.1 µM), for inactives: at the top dose activity change, negative = cytotoxicity, hits mostly cytotoxic; 410,000 compounds, 0.76% hits; HepG2 CAGA-GFP viability, ATP luminescence, 18 h; further: potency means the concentration at half of the fitted maximal effect
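HepG2 CAGA-GFP cells (1000/well, DMEM with 1% FBS) received compound, then TGF-beta at 500 pg/mL final, and were incubated 18 hours at 37 degrees C. Viability was read by CellTiter-Glo luminescence. Media-only wells were set as complete cell-killing and DMSO as no toxicity.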
ATXN2 expr inh: Primary qHTS for Inhibitors of ATXN expression | HEK-293 ATXN2-luciferase reporter, luminescence, 24 h | Potency, µM (doses to about 57 µM), inactives show top-dose activity change, negative = inhibition, most hits filed as inhibitors | 360,000 compounds, 0.72% hits; further: potency means the concentration at half of the fitted maximal effect; on the % scale 0 is the no-effect control and ±100 the full control effect; nearly all actives have a fitted effect of over 55% in size
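ATXN2-luciferase reporter cells (luciferase flanked by upstream and downstream ATXN2 gene portions) were treated 24 h at 37 °C with compounds at up to 57 uM. SteadyGlo luminescence gave expression; GF-AFC fluorescence gave viability.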
* = called active by the depositor; i = inactive; ? = inconclusive; . = no result given; ! = not confirmed by another sample; [ ] = dose if it differs, or a comment. Hits are enriched below; roughly 4.7% of the tested compounds scored in any of these assays. Unless noted, the call rests on the fitted dose curve; in most records, active means well fitted curve in the direction sought with a large enough effect; inconclusive means small, poorly fitted or top-dose-only effect, or another doubt; inactive means no such curve, though single readings can be large; an effect the other way counts as inactive or inconclusive.

SMILES	D3 antag	D3 ag	TGFb SMAD3 inh	S2 tox	HepG2 tox	ATXN2 expr inh
Cc1c(OCC(=O)N[C@@H](Cc2ccccc2)C(=O)O)ccc2c1oc(=O)c1ccccc12	9	31*	11%	i	0%	6%
C=CC[C@@H](CC(=O)N[C@@H](CO)Cc1ccccc1)C(=O)NC[C@H](OC(=O)[C@@H](CC=C)Cc1ccc(F)cc1)c1ccccc1	43	53*	?	?	-3%	-25%
Cc1ccc2nc(C)c(C(=O)N/N=C/c3ccc(N4CCOCC4)cc3)cc2c1	-6	31*	-11%	i	-2%	-6%
CC1(C)CCC(=NNC(N)=S)CC1	-7	-8	?	?	-40%	-34%
COc1cccc(CN2CCN(Cc3cccc(Oc4ccccc4)c3)CC2)c1OC	-59*	-21	0%	i	-12%	-24%
CC(C)CN1CCC(=O)N([C@H](CSc2ccc(Br)cc2)Cc2ccccc2)CC1	-67*	-59	-12%	?	-13%	-35%
CCOC(=O)N1CCN(C(=O)CSc2nc3c([nH]c4ccccc43)c(=O)n2C)CC1	-9	-1	13µM*	i	-75%	3%
Cc1cccc(C)c1NC(=O)C[N+](C)(C)CC(O)COc1cccc2ccccc12 (configuration not stated)	-52*	-15	-8%	i	2%	-20%
COc1cccc(Nc2ncnc3ccccc23)c1	10	-9	-2%	i	-10%	37%
COC(=O)c1ccc(NC(=O)CN2CCN(c3ccccc3)CC2)cc1	-25	33*	3%	i	1%	2%
O=C(Nc1nc(-c2ccc(F)c(F)c2)cs1)Nc1ccc(F)cc1F	5	0	-10%	?	11%	5µM*
CCCC(c1nnnn1Cc1cccs1)N1CCN(C2CCCC2)CC1 (configuration not stated)	-20	-1	13%	i	0%	-10%
COc1ccc(O)c(C(=O)/C=C/c2cc3ccccc3o2)c1	-62*	-2	0%	i	-35%	-21%
CCCc1cc(N2CCCC(C(=O)Nc3c(OC)cccc3OC)C2)n2ncnc2n1 (configuration not stated)	-5	31*	0%	i	-4%	-3%
Cc1oc(-c2cc(F)ccc2F)nc1CN1CCCN(C(=O)c2ccco2)CC1	-81*	-16	-3%	i	8%	-15%
COc1cc(/C=N/NC(=O)c2cc(-c3cccc(OC(C)C)c3)nc3ccccc23)ccc1O	62	73*	?	i	2%	22%
FC(F)(F)c1cc(Cl)c2nc(-c3ccco3)c(Cc3ccccc3C(F)(F)F)n2c1	-30	-10	.	?	.	?
CCCNC(=O)c1ccc2c(=O)c(O)c(-c3cccc(Br)c3)[nH]c2c1	0	3	?	i	1%	22µM*
CCCCn1nnnc1C(c1cccs1)N1CCN(C/C=C/c2ccccc2)CC1 (configuration not stated)	?	-16	?	?	-15%	-36%
NC(=O)N/N=C/c1c(O)ccc2oc3c(c12)CCCC3	-5	-5	10µM*	i	1%	?
CC(=O)NC(c1cccc([N+](=O)[O-])c1)c1ccc2cccnc2c1O (configuration not stated)	-26	27	?	?	-20%	3.2µM*
c1ccc(-c2nnnc3ccccc23)cc1	11	7	?	i	34%	1%
CCc1ccc(NC(=O)CSc2nc(C)c(C(=O)Nc3ccccc3)c(-c3ccc(OC)c(OC)c3)c2C#N)cc1	.	3	-14%	i	-16%	-9%
O=C(NCc1ccco1)c1cccc2c1C(=O)c1ccc(N3CCC(Cc4ccccc4)CC3)cc1S2(=O)=O	68	31*	16%	.	-7%	-18%
COc1cccc(CNc2cnc3ccccc3c2)c1O	23	13	-13%	i	0%	17%
SMILES	D3 antag	D3 ag	TGFb SMAD3 inh	S2 tox	HepG2 tox	ATXN2 expr inh
Cc1ccc(OCCCn2c(-c3ccc(Cl)cc3)nc3ccccc3c2=O)c(C)c1	.	-7	8%	i	-4%	6%
CCOC(=O)C(=CNc1ccc2c(c1)nnn2-c1ccc(Cl)cc1)C(=O)OCC	123	11	8%	?	16%	24µM*
COc1cc2ccccc2cc1C(=O)NC(=S)Nc1nnn(C)n1	1	1	?	i	5%	-1%
COc1ccc(C(=O)CCN2CCN(c3ccc(OC)cc3)CC2)cc1	-15	-31	?	i	-109%	-7%
C/C=C/c1ccc(OCCCCN2CC(C)CC(C)C2)c(OC)c1 (configuration not stated)	-74*	-39	-14%	i	-43%	-26%
COc1cccc(CNC(=O)CCC2CCCN(C/C=C/c3ccccc3OC)C2)c1 (configuration not stated)	-55*	-13	-1%	i	-8%	-23%
COc1ccc(-c2noc(C3CCCN(C(=O)c4ccccc4)C3)n2)cc1 (configuration not stated)	12	0	-20%	i	-23%	4%
Oc1c(C(Nc2ccccn2)c2ccccc2)ccc2cccnc12 (configuration not stated)	.	.	-19%	.	-31%	.
CCOC(=O)c1cccc(NC(=O)c2ccc3nc(Cc4ccccc4)oc3c2)c1	.	15	-35%	0.79µM*	-34%	?
O=C1CCSC2(C(=O)N(Cc3ccc(F)cc3)c3ccccc32)N1c1cccc(F)c1 (configuration not stated)	.	3	13µM*	.	-50%	.
O=c1[nH]cnc2sc3c(c12)CN(Cc1ccccc1)CC3	10	60*	3%	.	3%	42%
COc1cc(=O)n2c(c1C(=O)N(C)Cc1cscn1)CCN(Cc1c(C)[nH]c3ccccc13)CC2	.	.	.	i	.	.
COc1ccc(-n2c(-c3ccccc3)nnc2-c2ccc(Cl)cc2)cc1	?	-3	6%	i	-2%	-2%
CCN1CCN(C(=O)Nc2cc(Cl)ccc2OC)CC1	-26	-26	6%	i	-3%	-10%
CCCn1cc(S(=O)(=O)c2cccc(Cl)c2)c(=O)c2cc(F)c(N3CCN(CC)CC3)cc21	.	63*	-2%	.	-3%	.
CCOC(=O)N1CCC(N2CCN(S(=O)(=O)CC)CC2)CC1	-133*	-5	?	i	9%	7%
COc1cc(O)oc1C=Nc1ccc(C(=O)O)cc1	-23	2	-3%	i	14µM*	-31%[11.3 µM]
CCCCn1c(=N)n(CCOc2ccccc2OC)c2ccccc21	.	-8	10µM*	.	-59%	.
NC(=O)COc1ccc(C(=O)/C=C2/C(=O)Nc3ccccc32)cc1	-3	-3	?	i	-27%	4%

Screening results: PubChem, National Center for Advancing Translational Sciences (NCATS)
